Laboratory results: PubChem BioAssay (NCATS)
Records with an inconclusive call do not appear. The source made the active and inactive calls. Unless noted, calls follow the shape of the full dose curve.

Assays:
[1] = qHTS of pediatric cancer cell lines to identify multiple opportunities for drug repurposing: Primary screen for SK-N-MC cells (AID 1347093; active = well fitted cell-killing curve with a large enough effect); details: SK-N-MC viability, CellTiter-Glo luminescence, 48 h; series mostly up to 46 µM
How it was run: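 Metabolically active cells were quantified by ATP-dependent luminescence (CellTiter-Glo, 15 min at room temperature) following 48 h treatment. Cells had been plated at 500-1,000 per well and settled for 5 h beforehand.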

[2] = qHTS for Inhibitors of the Functional Ribonucleoprotein Complex (vRNP) of Lassa (LASV) Arenavirus: LASV Primary Screen - GLuc reporter signal (AID 1347082; calls by dose curve; tested in HEK293 reporter line; also: nearly all actives have a fitted effect of over 60% in size); details: LASV minigenome vRNP, Gaussia luciferase reporter; series mostly up to 57.5 µM
[3] = qHTS for Inhibitors of the Functional Ribonucleoprotein Complex (vRNP) of Lassa (LASV) Arenavirus: Viability assay - alamar blue signal for LASV Primary Screen (AID 1347083; calls by dose curve; tested in HEK293 reporter line; also: nearly all actives have a fitted effect of over 80% in size); details: cell viability, alamar blue fluorescence (LASV minigenome counter-screen); series mostly up to 57.5 µM
[4] = qHTS for Inhibitors of the Functional Ribonucleoprotein Complex (vRNP) of Lymphocytic Choriomeningitis Arenaviruses (LCMV): Viability assay - alamar blue signal for LCMV Primary Screen (AID 1347085; calls by dose curve; tested in HEK293 reporter line; also: nearly all actives have a fitted effect of over 80% in size); details: alamar blue viability counter-screen, LCMV vRNP screen cells; series mostly up to 57.5 µM
[5] = biological target: Nucleoprotein (Lymphocytic choriomeningitis virus (strain Armstrong)) (UniProt P09992); assay: qHTS for Inhibitors of the Functional Ribonucleoprotein Complex (vRNP) of Lymphocytic Choriomeningitis Arenaviruses (LCMV): LCMV Primary Screen - GLuc reporter signal (AID 1347086); details: LCMV minigenome vRNP cell assay, Gaussia luciferase reporter; series mostly up to 57.5 µM; also: nearly all actives have a fitted effect of over 70% in size

Measured: Potency

Sequence of Nucleoprotein (Lymphocytic choriomeningitis virus (strain Armstrong)) (P09992 whole entry, looked up): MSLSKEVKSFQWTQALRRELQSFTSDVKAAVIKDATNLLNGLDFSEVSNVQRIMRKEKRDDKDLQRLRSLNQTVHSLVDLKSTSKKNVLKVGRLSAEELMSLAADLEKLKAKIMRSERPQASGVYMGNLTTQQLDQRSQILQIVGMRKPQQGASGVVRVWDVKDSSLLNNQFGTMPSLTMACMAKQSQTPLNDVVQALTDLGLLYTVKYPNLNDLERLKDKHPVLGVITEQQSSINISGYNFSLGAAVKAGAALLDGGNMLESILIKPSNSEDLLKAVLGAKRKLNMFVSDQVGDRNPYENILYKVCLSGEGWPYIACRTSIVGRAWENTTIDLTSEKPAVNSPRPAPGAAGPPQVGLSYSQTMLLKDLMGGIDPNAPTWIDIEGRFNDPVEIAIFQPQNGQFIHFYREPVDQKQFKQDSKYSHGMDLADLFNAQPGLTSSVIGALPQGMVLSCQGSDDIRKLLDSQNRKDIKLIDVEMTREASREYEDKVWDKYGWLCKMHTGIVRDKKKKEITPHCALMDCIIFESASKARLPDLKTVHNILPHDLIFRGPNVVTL

NC(=O)CN1CCCC1=O
inactive: [1]

O=C(O)c1nn(Cc2ccc(Cl)cc2Cl)c2ccccc12
inactive: [1]

CN(C)CCOC(c1ccccc1)c1ccccc1
not listed: [1]
inactive: all other assays above

COC(=O)C1=C(C)NC(C)=C(C(=O)OCCN2CCN(C(c3ccccc3)c3ccccc3)CC2)C1c1cccc([N+](=O)[O-])c1 (centres undefined)
not listed: [1]
inactive: all other assays above

C[N+](C)(C)CCOC(=O)CCC(=O)OCC[N+](C)(C)C
not listed: [1]
inactive: all other assays above

CCc1cccc(N(C)C(N)=Nc2cccc3ccccc23)c1
not listed: [1]
inactive: all other assays above

c1ccc2c(c1)CCc1ccccc1N2
not listed: [1]
inactive: all other assays above

CCNC(=O)NCc1cccc(Cl)c1
not listed: [1]
inactive: all other assays above

O=c1cc(CO)occ1O
not listed: [1]
inactive: all other assays above

C(=C\c1ccccc1)/CN1CCN(C(c2ccccc2)c2ccccc2)CC1
not listed: [1]
inactive: all other assays above

CN1CCN(C2Cc3ccccc3Sc3ccc(Cl)cc32)CC1 (centres undefined)
not listed: [1]
inactive: all other assays above

CC(C(=O)O)c1ccc2c(c1)Cc1cccnc1O2 (centres undefined)
not listed: [1]
inactive: all other assays above

N[C@H](Cc1c[nH]c2ccccc12)C(=O)O
not listed: [1]
inactive: all other assays above

O=C1c2ccccc2C(=O)C1c1ccccc1
not listed: [1]
inactive: all other assays above

C[C@@H]1C[C@H]2[C@@H]3CCC4=CC(=O)C=C[C@]4(C)[C@@]3(F)[C@@H](O)C[C@]2(C)[C@@]1(O)C(=O)COC(=O)c1ccncc1
not listed: [1]
inactive: all other assays above

C/C=C(/C(=C/C)c1ccc(OC(C)=O)cc1)c1ccc(OC(C)=O)cc1
not listed: [1]
inactive: all other assays above

CC(C)c1cc2c(cc1S(=O)(=O)O)[C@@]1(C)CCC[C@@](C)(C(=O)O)[C@@H]1CC2
not listed: [1]
inactive: all other assays above

C#C[C@]1(O)CC[C@H]2[C@@H]3CCc4cc(OC)ccc4[C@H]3CC[C@@]21C
not listed: [1]
inactive: all other assays above

CN(C)CCN(Cc1cccs1)c1ccccn1
not listed: [1]
inactive: all other assays above

CC1=C(CC(=O)O)c2cc(F)ccc2/C1=C\c1ccc(S(C)(=O)=O)cc1
not listed: [1]
inactive: all other assays above

CC(=O)OCC1=C(C(=O)O)N2C(=O)[C@@H](NC(=O)CSc3ccncc3)[C@H]2SC1
not listed: [1]
inactive: all other assays above

CC(=O)OC[C@H]1O[C@@](COC(C)=O)(O[C@H]2O[C@H](COC(C)=O)[C@@H](OC(C)=O)[C@H](OC(C)=O)[C@H]2OC(C)=O)[C@@H](OC(C)=O)[C@@H]1OC(C)=O
not listed: [1]
inactive: all other assays above

OC(CN1CCC(Cc2ccc(F)cc2)CC1)c1ccc(Cl)cc1 (centres undefined)
not listed: [1]
inactive: all other assays above

CC(=O)c1ccc2c(c1)N(CCCN1CCC(CCO)CC1)c1ccccc1S2
not listed: [1]
inactive: all other assays above

CCN(CC)CCOC(=O)C1(c2ccccc2)CCCC1
not listed: [1]
inactive: all other assays above

CN1CCC(=C2c3ccccc3Sc3ccccc32)CC1
not listed: [1]
inactive: all other assays above

CCc1cc2cc(OC)c(OC)cc2c(Cc2ccccc2)n1
not listed: [1]
inactive: all other assays above

COc1ccccc1N1CCN(CCCNc2cc(=O)n(C)c(=O)n2C)CC1
not listed: [1]
inactive: all other assays above

COc1ccc(CCC(C)=O)cc1
not listed: [1]
inactive: all other assays above

CC(C)(C)C(=O)NCCCC(=O)O
not listed: [1]
inactive: all other assays above

CC(O)Cn1cnc2c1c(=O)n(C)c(=O)n2C (centres undefined)
not listed: [1]
inactive: all other assays above

NC(N)=N/N=C/c1c(Cl)cccc1Cl
not listed: [1]
inactive: all other assays above

Nc1ccc(C(=O)NCC(=O)O)cc1
not listed: [1]
inactive: all other assays above

CCN(CC)CCOC(=O)C(c1ccccc1)c1ccccc1
not listed: [1]
inactive: all other assays above

CCN[C@H]1C[C@H](C)S(=O)(=O)c2sc(S(N)(=O)=O)cc21
not listed: [1]
inactive: all other assays above
